Results filed as inconclusive are left out. Activity calls are given as the source filed them. Calls come from the whole dose curve; as a rule, active = well fitted cell-killing curve with a large enough effect; inconclusive = small, poorly fitted or top-dose-only effect, or effect the other way; inactive = no such curve, though single readings can be large or run the other way.
assay: Quantitative High-Throughput drug screen in 47 multiple myeloma cell lines against the NCATS MIPE library collection: FR4_PLB cell viability assay (AID 1918924; note: nearly all actives have a fitted effect of over 35% in size); settings: FR4_PLB myeloma cells viability, CellTiter-Glo ATP, 48 h; series mostly up to 45.8 µM; viability (% of DMSO control): at the top concentration
Text: PI: Beverly A. Mock Ph.D.
Laboratory of Cancer Biology and Genetics,
Center for Cancer Research, National Cancer Institute,
National Institute of Health, Bethesda, Maryland
Drug resistance and disease progression are common in multiple myeloma (MM) patients, underscoring the need for new therapeutic combinations. […] We hypothesized that effective combinations would reduce MYC expression and enhance p16 activity. […] These preclinical data identify potentially useful drug combinations for evaluation in drug-resistant MM and reveal potential mechanisms of combined drug sensitivity.
Described herein is the primary MIPE qHTS used to cherrypick compounds. Validated compounds were then further tested for potential synergistic activiy.
[1] Peat TJ, Gaikwad SM, Dubois W, Gyabaah-Kessie N, Zhang S, Gorjifard S, Phyo Z, Andres M, Hughitt VK, Simpson RM, Miller MA, Girvin AT, Taylor A, Williams D, D'Antonio N, Zhang Y, Rajagopalan A, Flietner E, Wilson K, Zhang X, Shinn P, Klumpp-Thomas C, McKnight C, Itkin Z, Chen L, Kazandijian D, Zhang J, Michalowski AM, Simmons JK, Keats J, Thomas CJ, Mock BA. Drug combinations identified by high-throughput screening promote cell cycle transition and upregulate Smad pathways in myeloma. Cancer Lett. 2023 Aug 1;568:216284. doi: 10.1016/j.canlet.2023.216284. Epub 2023 Jun 24. PMID: 37356470; PMCID: PMC10408729.
SEQUENCE No. (e.g., 1, 2, 3, etc.); […] (e.g., Cells, Incubation, Reagent, etc.); VALUE and DESCRIPTION.
1; Cells; 5 uL; white, solid bottom 1536-well Greiner assay plate.
2; Compounds; 23 nL; Kalypsis pin tool (Wako USA) equipped with a 1536-well pin head to transfer to the assay plates.
3; Incubation; 48 hours; 37C incubation.
4; Reagent;5uL; CellTiter Glo (Promega).
5; Detector; 425V; Luminescence; Viewlux PerkinElmer.
NOTES (numbers refer to Sequence numbers above)
1. The cell-based screening methods employed in this study were like those previously published. Briefly, the corresponding myeloma cell lines were screened in 1,536-well plates with 500 cells, 5-uL per well for inhibition of cell viability (assessed by measuring ATP levels with CellTiterGlo).
2. NCATS MIPE 4.0 library of approved and investigational drugs were added using the Kalypsis pin tool. Wells treated with DMSO only for 100% viability and media only wells for 0% viability were used as controls.
3. The assay plates were covered and incubated for 48 hours in a 37C, 5% CO2 incubator with controlled humidity.
4. After 48 hours, CellTilter-GloTM luminescent substrate mix (Promega) reagent was added to the assay plate and plates we incubated for 5 min at room temperature.
5. Signal was measured as median relative luminescence units on a ViewLux (PerkinElmer) multiplate reader.
[1] Heske CM, Davis MI, Baumgart JT, Wilson K, Gormally MV, Chen L, Zhang X, Ceribelli M, Duveau DY, Guha R, Ferrer M, Arnaldez FI, Ji J, Tran HL, Zhang Y, Mendoza A, Helman LJ, Thomas CJ. Matrix Screen Identifies Synergistic Combination of PARP Inhibitors and Nicotinamide Phosphoribosyltransferase (NAMPT) Inhibitors in Ewing Sarcoma. Clin Cancer Res. 2017 Dec 1;23(23):7301-7311. doi: 10.1158/1078-0432.CCR-17-1121. Epub 2017 Sep 12. PMID: 28899971; PMCID: PMC6636827.
Potency is the fitted concentration of half-maximal effect.

| SMILES | viability (% of DMSO control) | Potency |
| --- | --- | --- |
| NCC1(CC(=O)O)CCCCC1 | 108% (inactive) |  |
| CNC(=O)c1ccc(N2C(=S)N(c3ccc(C#N)c(C(F)(F)F)c3)C(=O)C23CCC3)cc1F | 104% (inactive) |  |
| COC1(CS(=O)c2ccccc2)CCN(CCc2c[nH]c3ccc(F)cc23)CC1 (stereo not given) | 97.2% (inactive) |  |
| O=C1CC[C@@]2(O)[C@H]3Cc4ccc(O)c5c4[C@@]2(CCN3CC2CC2)[C@H]1O5 | 125% (inactive) |  |
| CC1=C2C[C@@H]3[C@@H](CC=C4C[C@@H](O)CC[C@@]43C)[C@@H]2CC[C@]12O[C@H]1C[C@H](C)CN[C@H]1[C@H]2C |  | 10.5 µM (active) |
| COc1ccc(C(CN(C)C)C2(O)CCCCC2)cc1 (stereo not given) | 104% (inactive) |  |
| Cc1sc2c(c1C)C(c1ccc(Cl)cc1)=N[C@@H](CC(=O)OC(C)(C)C)c1nnc(C)n1-2 |  | 0.332 µM (active) |
| N[C@@H](Cc1ccc(N(CCCl)CCCl)cc1)C(=O)O |  | 20.9 µM (active) |
| Cn1cc(C2=C(c3cn(C4CCN(Cc5ccccn5)CC4)c4ccccc34)C(=O)NC2=O)c2ccccc21 |  | 16.6 µM (active) |
| Cn1c(CCCC(=O)O)nc2cc(N(CCCl)CCCl)ccc21 |  | 16.6 µM (active) |
| CNCC(O)c1ccc(O)cc1 (stereo not given) | 116% (inactive) |  |
| C[C@@H]1O[C@@H](O[C@H]2C[C@@H](O)[C@]3(CO)[C@H]4[C@H](O)C[C@]5(C)[C@@H](C6=CC(=O)OC6)CC[C@]5(O)[C@@H]4CC[C@]3(O)C2)[C@H](O)[C@H](O)[C@H]1O |  | 0.0093 µM (active) |
| Cc1cc(SCc2sc(-c3ccc(C(F)(F)F)c(F)c3)nc2C)ccc1OCC(=O)O | 110% (inactive) |  |
| C#CCN(C)[C@H](C)Cc1ccccc1 | 95.2% (inactive) |  |
| O=P1(NCCCl)OCCCN1CCCl (stereo not given) |  | 16.6 µM (active) |
| O=C(O)C(=O)c1cn(Cc2ccccc2)c2ccc(-c3ccc(OC(F)(F)F)cc3)cc12 | 108% (inactive) |  |
| CN(C)CCN(C)CCc1ccc(Cl)c(Cl)c1 | 116% (inactive) |  |
| Fc1ccc(C(OCCN2CCN(CCCc3ccccc3)CC2)c2ccc(F)cc2)cc1 |  | 20.9 µM (active) |
| COC[C@H]1OC(=O)c2coc3c2[C@@]1(C)C1=C(C3=O)C2CCC(=O)[C@@]2(C)C[C@H]1OC(C)=O (stereo not given in full) |  | 11.8 µM (active) |
| COC[C@@H](NC(C)=O)C(=O)NCc1ccccc1 | 112% (inactive) |  |
| C=C(C)[C@H]1Cc2c(ccc3c2O[C@@H]2COc4cc(OC)c(OC)cc4[C@@H]2C3=O)O1 |  | 0.935 µM (active) |
| CN(C)CCc1ccc(O)cc1 | 113% (inactive) |  |
| CN1CCN(C(=O)O[C@H]2c3nccnc3C(=O)N2c2ccc(Cl)cn2)CC1 | 122% (inactive) |  |
| C[C@@H]1[C@@H](CC(C[C@H]2O[C@@H]3O[C@]4(C)CC[C@@H]5[C@H](C)CC[C@@H]([C@H]2C)[C@@]35OO4)C[S+](=O)([O-])c2ccc(COC(=O)N(C)C)cc2)O[C@@H]2O[C@]3(C)CC[C@H]4[C@H](C)CC[C@@H]1[C@@]24OO3 (stereo not given in full) |  | 0.209 µM (active) |
| O=c1[nH]c2ccccc2n1CCCN1CCC(n2c(=O)[nH]c3cc(Cl)ccc32)CC1 | 104% (inactive) |  |

Reference: PubChem BioAssay (NCATS)
